# According to PubChem BioAssay (NCATS):
# Results filed as inconclusive are left out. Entries that show only a call come without a potency. Activity calls are given as the source filed them. Unless noted, the call rests on the fitted dose curve; in most records, active means well fitted curve in the direction sought with a large enough effect; inconclusive means small, poorly fitted or top-dose-only effect, or another doubt; inactive means no such curve, though single readings can be large; an effect the other way counts as inactive or inconclusive.
# System: not listed separately
# Experiment: S16 Schwann cell PMP22 intronic element beta-lactamase assay (AID 624044; calls by dose curve; further: nearly all actives have a fitted effect of over 15% in size; further: potency means the concentration at half of the fitted maximal effect)
# Conditions: S16 rat Schwann cells, PMP22 element beta-lactamase FRET, 24 h; series mostly up to 38.3 µM
# Outline: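 Beta-lactamase reporter under a PMP22 intronic regulatory element in stable S16 rat Schwann cells; 24 h compound exposure. 460 nm blue signal normalized between DMSO (0%) and potassium clavulanate, with 535 nm FRET tracking viability; curves classed by r2 and response.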
row,SMILES,Potency
1,CN/C(=C\[N+](=O)[O-])NCCSCc1ccc(CN(C)C)o1,inactive
2,CC(C)COCC(CN(Cc1ccccc1)c1ccccc1)N1CCCC1 (stereo unspecified),inactive
3,CCCCNc1c(C(=O)OCC)c(C)nc2c1cnn2CC,inactive
4,COc1cc(C(=O)OCCCN2CCCN(CCCOC(=O)c3cc(OC)c(OC)c(OC)c3)CC2)cc(OC)c1OC,15.8 µM (active)
5,COC(=O)C1=C(C)NC(C)=C(C(=O)OCCN(C)Cc2ccccc2)C1c1cccc([N+](=O)[O-])c1 (stereo unspecified),inactive
6,c1cnc(N2CCN(Cc3ccc4c(c3)OCO4)CC2)nc1,inactive
7,CC1=C(C)C(=O)C(CCCCC#CCCCC#CCO)=C(C)C1=O,inactive
8,CN1C[C@H](C(=O)N[C@]2(C)O[C@@]3(O)[C@@H]4CCCN4C(=O)[C@H](Cc4ccccc4)N3C2=O)C[C@@H]2c3cccc4[nH]cc(c34)C[C@H]21,inactive
9,COC(=O)[C@@H](N)Cc1ccc(O)c(O)c1,inactive
10,CCOC(=O)C1=C(C)NC(C)=C(C(=O)OC)C1c1cccc(Cl)c1Cl (stereo unspecified),inactive
11,CCCC(C(=O)OCCN(CC)CC)(c1ccccc1)c1ccccc1,inactive

# Molecular target: Glutaminase kidney isoform, mitochondrial (Homo sapiens) (UniProt O94925)
# Experiment: qHTS for Inhibitors of Glutaminase (GLS): LOPAC Validation (AID 624146); further: nearly all actives have a fitted effect of over 60% in size; further: potency means the concentration at half of the fitted maximal effect
# Conditions: glutaminase enzyme activity inhibition; series mostly up to 46.1 µM
# Outline: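 Two-point fluorescence kinetic (t0, 30 min RT) for hKGA; glutamate detected via glutamate oxidase–HRP–Amplex Red. Substrate: 1 mM L-glutamine solution; buffer 45 mM KH2PO4, pH 8.2.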
# Chain of Glutaminase kidney isoform, mitochondrial (Homo sapiens) (O94925 whole entry, looked up, canonical isoform): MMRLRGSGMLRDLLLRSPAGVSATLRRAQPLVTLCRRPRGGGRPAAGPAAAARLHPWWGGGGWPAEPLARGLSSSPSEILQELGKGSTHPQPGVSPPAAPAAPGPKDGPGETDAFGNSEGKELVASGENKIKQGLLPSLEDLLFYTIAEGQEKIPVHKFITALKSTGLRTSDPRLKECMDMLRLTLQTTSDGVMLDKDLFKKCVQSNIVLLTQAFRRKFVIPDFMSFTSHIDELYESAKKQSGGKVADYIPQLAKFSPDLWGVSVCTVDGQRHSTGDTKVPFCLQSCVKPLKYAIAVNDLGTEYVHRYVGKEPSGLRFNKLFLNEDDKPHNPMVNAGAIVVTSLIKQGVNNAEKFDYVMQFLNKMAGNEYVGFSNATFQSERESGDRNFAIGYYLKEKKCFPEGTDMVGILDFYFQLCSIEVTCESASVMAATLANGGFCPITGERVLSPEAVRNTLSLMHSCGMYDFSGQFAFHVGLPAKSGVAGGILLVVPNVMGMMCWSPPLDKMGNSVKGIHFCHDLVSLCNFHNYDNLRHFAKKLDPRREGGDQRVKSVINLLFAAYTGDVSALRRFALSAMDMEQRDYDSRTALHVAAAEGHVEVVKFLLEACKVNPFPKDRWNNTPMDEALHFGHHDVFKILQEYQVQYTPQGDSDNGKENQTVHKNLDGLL
row,SMILES,Potency
1,CCNC(=O)N1CCN(CCCC(c2ccc(F)cc2)c2ccc(F)cc2)CC1,inactive
2,CN/C(=C\[N+](=O)[O-])NCCSCc1ccc(CN(C)C)o1,inactive
3,COCCCC/C(=N\OCCN)c1ccc(C(F)(F)F)cc1,inactive
4,C(=C\c1ccccc1)/CN1CCN(C(c2ccccc2)c2ccccc2)CC1,inactive
5,CN(C)CCCN1c2ccccc2Sc2ccc(C(F)(F)F)cc21,inactive
6,CCCNC(C)C(=O)Nc1ccccc1C (stereo unspecified),inactive
7,CC[N+](C)(C)c1cccc(O)c1,inactive
8,Cc1nc2c([nH]1)c(=O)n(C)c(=O)n2Cc1ccco1,inactive
9,CC1=C(C)C(=O)C(CCCCC#CCCCC#CCO)=C(C)C1=O,11.2 µM (active)
10,CN(C)CC/C=C1\c2ccccc2COc2ccccc21,inactive
11,Nc1c2c(nc3ccccc13)CCCC2O (stereo unspecified),inactive
12,CCN(CC)CCNC(=O)c1cc(S(C)(=O)=O)ccc1OC,inactive
13,CN1CCN(C2=Nc3ccccc3Oc3ccc(Cl)cc32)CC1,inactive
14,CSc1ccc(C(=O)c2[nH]c(=O)[nH]c2C)cc1,inactive
15,CN1C[C@H](C(=O)N[C@]2(C)O[C@@]3(O)[C@@H]4CCCN4C(=O)[C@H](Cc4ccccc4)N3C2=O)C[C@@H]2c3cccc4[nH]cc(c34)C[C@H]21,inactive
16,CCCC(C(=O)OCCN(CC)CC)(c1ccccc1)c1ccccc1,inactive
17,O=C1CC2(CCCC2)CC(=O)N1CCCCN1CCN(c2ncccn2)CC1,inactive
18,CCc1cccc(N(C)C(N)=Nc2cccc3ccccc23)c1,inactive
19,C[C@H](CS)C(=O)N1CCC[C@H]1C(=O)O,inactive
20,O=C(CCCN1CCC(O)(c2cccc(C(F)(F)F)c2)CC1)c1ccc(F)cc1,inactive

# System: not listed separately
# Experiment: qHTS of Trypanosoma Brucei Inhibitors: LOPAC Validation (AID 624147)
# Conditions: purified enzyme assay, luminescence, 45 min; series mostly up to 57.5 µM
# Outline: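 TbPYK + substrate in 50 mM TEA pH 7.2, 100 mM KCl, 10 mM MgCl2, 0.05% BSA, 0.01% Tween-20; cpd pinned; ADP 130 uM final; 45 min RT; Kinase-Glo Plus 10 min; luminescence endpoint.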
row,SMILES,outcome
1,CNCCCN1c2ccccc2CCc2ccccc21,inactive
2,CCNC(=O)N1CCN(CCCC(c2ccc(F)cc2)c2ccc(F)cc2)CC1,inactive
3,CN/C(=C\[N+](=O)[O-])NCCSCc1ccc(CN(C)C)o1,inactive
4,C[C@@H](O)[C@H]1C(=O)N2C(C(=O)O)=C(SCCN=CN)C[C@H]12,inactive
5,CC(C)COCC(CN(Cc1ccccc1)c1ccccc1)N1CCCC1 (stereo unspecified),inactive
6,COc1ccc2c(c1OC)C(=O)O[C@@H]2[C@H]1c2c(cc3c(c2OC)OCO3)CCN1C,inactive
7,CCCCNc1c(C(=O)OCC)c(C)nc2c1cnn2CC,inactive
8,COCCCC/C(=N\OCCN)c1ccc(C(F)(F)F)cc1,inactive
9,C(=C\c1ccccc1)/CN1CCN(C(c2ccccc2)c2ccccc2)CC1,inactive
10,CCCNC(C)C(=O)Nc1ccccc1C (stereo unspecified),inactive
11,CC[N+](C)(C)c1cccc(O)c1,inactive
12,COc1cc(C(=O)OCCCN2CCCN(CCCOC(=O)c3cc(OC)c(OC)c(OC)c3)CC2)cc(OC)c1OC,inactive
13,COC(=O)C1=C(C)NC(C)=C(C(=O)OCCN(C)Cc2ccccc2)C1c1cccc([N+](=O)[O-])c1 (stereo unspecified),inactive
14,c1cnc(N2CCN(Cc3ccc4c(c3)OCO4)CC2)nc1,inactive
15,CC(C)[N+](C)(CCOC(=O)C1c2ccccc2Oc2ccccc21)C(C)C,inactive
16,Cc1nc2c([nH]1)c(=O)n(C)c(=O)n2Cc1ccco1,inactive
17,CC1=C(C)C(=O)C(CCCCC#CCCCC#CCO)=C(C)C1=O,inactive
18,CN(C)CC/C=C1\c2ccccc2COc2ccccc21,inactive

row,SMILES,outcome
1,CN(C)CCN(Cc1cccs1)c1ccccn1,inactive
2,Nc1c2c(nc3ccccc13)CCCC2O (stereo unspecified),inactive
3,NCCCNCCSP(=O)(O)O,inactive
4,CCN(CC)CCNC(=O)c1cc(S(C)(=O)=O)ccc1OC,inactive
5,CN1CCN(C2=Nc3ccccc3Oc3ccc(Cl)cc32)CC1,inactive
6,CSc1ccc(C(=O)c2[nH]c(=O)[nH]c2C)cc1,inactive
7,CN1C[C@H](C(=O)N[C@]2(C)O[C@@]3(O)[C@@H]4CCCN4C(=O)[C@H](Cc4ccccc4)N3C2=O)C[C@@H]2c3cccc4[nH]cc(c34)C[C@H]21,inactive
8,O=C1NCN(c2ccccc2)C12CCN(CCCC(c1ccc(F)cc1)c1ccc(F)cc1)CC2,inactive
9,COC(=O)[C@@H](N)Cc1ccc(O)c(O)c1,inactive
10,CCOC(=O)C1=C(C)NC(C)=C(C(=O)OC)C1c1cccc(Cl)c1Cl (stereo unspecified),inactive
11,Cc1ccc(/C(=C\CN2CCCC2)c2ccccn2)cc1,inactive
12,CCCC(C(=O)OCCN(CC)CC)(c1ccccc1)c1ccccc1,inactive
13,O=C1CC2(CCCC2)CC(=O)N1CCCCN1CCN(c2ncccn2)CC1,inactive
14,Nc1nc(N)c2nc(-c3ccccc3)c(N)nc2n1,inactive
15,CCc1cccc(N(C)C(N)=Nc2cccc3ccccc23)c1,inactive
16,C[C@H](CS)C(=O)N1CCC[C@H]1C(=O)O,inactive
17,O=C(CCCN1CCC(O)(c2cccc(C(F)(F)F)c2)CC1)c1ccc(F)cc1,inactive
